# Assay results from PubChem BioAssay AID1851 (National Center for Advancing Translational Sciences (NCATS), 2009).
# About 2,600 (16%) of roughly 16,000 compounds were called active. Inconclusive results (about 20%) are left out. These entries were drawn from the full list. Values without a mark were called inactive. The call rests on the fitted dose curve; in most records, active means well fitted curve in the direction sought with a large enough effect; inconclusive means small, poorly fitted or top-dose-only effect, or effect the other way; inactive means no such curve, though single readings can be large or run the other way.
# Target: Cytochrome P450 2D6 (Homo sapiens) (UniProt P10635)
# Sequence (P10635 whole entry, looked up): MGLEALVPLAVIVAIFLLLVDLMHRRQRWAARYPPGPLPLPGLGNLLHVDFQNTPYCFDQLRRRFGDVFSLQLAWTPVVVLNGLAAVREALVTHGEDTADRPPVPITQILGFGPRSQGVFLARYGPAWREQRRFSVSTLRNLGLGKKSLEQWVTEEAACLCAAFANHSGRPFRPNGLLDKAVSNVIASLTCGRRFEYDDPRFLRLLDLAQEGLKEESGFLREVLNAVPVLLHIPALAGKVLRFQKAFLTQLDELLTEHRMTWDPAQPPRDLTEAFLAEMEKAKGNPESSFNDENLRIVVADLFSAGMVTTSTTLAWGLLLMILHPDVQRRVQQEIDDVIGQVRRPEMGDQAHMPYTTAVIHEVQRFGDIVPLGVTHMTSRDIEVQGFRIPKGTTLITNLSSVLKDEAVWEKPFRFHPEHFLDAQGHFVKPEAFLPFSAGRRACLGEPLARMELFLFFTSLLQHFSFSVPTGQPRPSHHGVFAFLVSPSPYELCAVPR
# Experiment: Cytochrome panel assay with activity outcomes
# Details: recombinant CYP, pro-luciferin dealkylation, luminescence, p450-cyp2d6; series mostly up to 57.1 µM
# On the % scale 0 is the no-effect control and ±100 the full control effect.
SMILES,AC50,"activity, negative = inhibition"
CCc1ccc(N2C(=O)/C(=C/c3cccs3)N(CC(=O)OC)C2=S)cc1,0.794 µM (active),–
CC[C@H]1C2=C3C(CC[C@H]4C(OC)OC[C@](C)([C@@H]34)N(C(=O)OC(C)(C)C)C2)C(CO)C1CO (stereo partly drawn),inactive,–
Cn1cccc1C(=O)N1CCC2(CC1)CN(c1ccccn1)C2,inactive,–
O=C(NCCc1ccc(Cl)cc1)C1CCN(S(=O)(=O)N2CCC3(CC2)OCCO3)CC1,14.1 µM (active),–
N[C@H](C(=O)O)[C@@H]1C[C@@H]1C(=O)O,inactive,–
CCC/C=C(\CCC)C(NS(=O)(=O)c1cccc2cccnc12)c1ccc(C(=O)OC)cc1 (stereo not drawn),inactive,–
Cc1ccc(-c2nn(C)c(=O)c3ccccc23)cc1CNC(=O)Cn1nc(-c2ccccc2)c2ccccc2c1=O,inactive,–
C[C@@](N)(Cc1ccc(O)c(O)c1)C(=O)O,inactive,–
NC1(C(=O)O)C[C@@H](C(=O)O)[C@H](C(=O)O)C1,inactive,–
COc1cnc(NS(=O)(=O)c2ccc(N)cc2)nc1,inactive,–
CC(C)(C)c1onc(OCP(=O)(O)O)c1C[C@@H](N)C(=O)O,inactive,–
c1ccc2cc(-c3csnn3)ccc2c1,inactive,–
Cc1cc(C)nc(Nc2n[nH]c(COc3cccc4ccccc34)n2)n1,inactive,–
O=C(c1ccccc1)c1ccc(OCC(O)CN2CCN(Cc3ccccc3)CC2)cc1 (stereo not drawn),3.16 µM (active),–
CCOC(=O)C1(N(CC)CC)Sc2cc(C)ccc2NC1=O (stereo not drawn),inactive,–
Cc1ccc(SCc2nnc(NC(=O)c3ccccc3)s2)cc1,inactive,–
COCCCNC(=O)CCC(=O)Nc1ccc2nc(N3CCOCC3)cc(C)c2c1,inactive,–
Cc1cccn2c(=O)c(/C=N/O)c(N3CCCC3)nc12,inactive,–
COCCNC(=O)c1sc2nc(-c3ccccc3)cn2c1C,inactive,–
CC(=O)N[C@@H](C(=O)O)C(C)(C)SN=O,inactive,–
O=C(Nc1cccc(F)c1)N1CC[C@@]2(CCCNC2)C1,inactive,–

SMILES,AC50,"activity, negative = inhibition"
COc1ccc(OC(=O)c2ccncc2)cc1,inactive,–
COc1ccc(-n2c(=O)c(-c3ccc(F)cc3)nc3cnc(N4CCOCC4)nc32)cc1,inactive,–
CC1CCN(c2ccc(/C=N/n3nnnc3N)cc2[N+](=O)[O-])CC1,inactive,–
Cc1ccc(Sc2c([N+](=O)[O-])ncn2C)cc1,inactive,–
NCCSCCC(=O)O,–,-2.86% [at 11.4 µM]
CC(C)CC(=O)Nc1ccccc1-c1nnn(CC(=O)N2CCc3ccccc3C2)n1,inactive,–
COc1ccc(-n2ccnc2SCC(=O)Nc2ccccc2)cc1,17.8 µM (active),–
CN1c2ccccc2C(O)=C(C(=O)Nc2ccccc2)S1(=O)=O,inactive,–
O=C1C=C(Nc2ccc(Cl)cc2)CC(c2ccc(Cl)cc2)C1 (stereo not drawn),8.91 µM (active),–
CC(=O)CSc1nnc(Cc2ccc([N+](=O)[O-])cc2)o1,inactive,–
c1ccc2[nH]c(NC3=NCCC3)nc2c1,inactive,–
COc1cc(=O)n2c(n1)SCCC2,inactive,–
Cc1n[nH]c(=S)n1/N=C/c1ccccc1OCc1ccc(Cl)cc1,inactive,–
O=c1[nH]c(=O)c2nc3ccccc3nc2[nH]1,inactive,–
O=C(NNC(=O)c1ccncc1)c1ccncc1,–,-4.63% [at 11.4 µM]
CC1=C(C(N)=O)C(c2cccs2)n2nc(-c3cccc(Cl)c3)nc2N1 (stereo not drawn),inactive,–
CCOc1cc(CNCCO)cc(Br)c1OCc1ccccc1Cl,4.47 µM (active),–
COC(=O)c1[nH]c2cccc(OC)c2c1NC(=O)CN(C)CC1OCCO1,inactive,–
CN1CCN(c2ncc3nc(-c4cn(C)c5ccccc45)c(=O)n(-c4ccccc4)c3n2)CC1,inactive,–
c1ccc2c(c1)CCCc1cc(NCCN3CCOCC3)nnc1-2,inactive,–
Cc1cc(C)n(-c2nc(SCCN(C)C)c3c4c(sc3n2)CCCC4)n1,0.794 µM (active),–

SMILES,AC50,"activity, negative = inhibition"
CNNCc1ccc(C(=O)NC(C)C)cc1,inactive,–
CN(C)S(=O)(=O)Oc1ccc(Cl)cc1C(=O)Nc1cccc(C(F)(F)F)c1,inactive,–
CC(=O)Nc1ccc(NC(=O)C/C(C)=N/NC(=O)C(=O)N2CCCC2)cc1,inactive,–
COc1cccc(-c2cncnc2N(C)Cc2ccco2)c1,12.6 µM (active),–
COc1ccc(OCc2nnc(SCC(=O)N3c4ccccc4Sc4ccc(Cl)cc43)o2)cc1,inactive,–
O=C1[C@H]2[C@H]3[C@H](O)[C@H](O)C/C(=N/OCc4ccccc4)[C@H]3CC[C@@H]2C(=O)N1C[C@@H]1CCCO1,–,4.75% [at 11.4 µM]
O=C(Oc1cccc(Br)c1)c1cccnc1,inactive,–
CC(=O)OC[C@@H]1O[C@@H](O/N=C2/C[C@@H](O)[C@@H](O)[C@@H]3[C@@H]4C(=O)N(Cc5ccc6c(c5)OCO6)C(=O)[C@H]4CC[C@@H]23)[C@H](OC(C)=O)[C@H](OC(C)=O)[C@@H]1OC(C)=O,–,-5.23% [at 11.4 µM]
c1cnc(Nc2nc(-c3ccc4ccccc4c3)cs2)nc1,inactive,–
CCS(=O)(=O)N1CCC(C(=O)NCC2CCCO2)CC1 (stereo not drawn),inactive,–
CC(=O)OCCNC(=O)c1cccnc1,inactive,–
Cc1cc(C(F)(F)F)n2nc(-c3cnn(C)c3C(F)(F)F)c(Cl)c2n1,inactive,–
Cc1ccc(C)c(NC(=O)C2C3CCCC2C3c2ccccc2)c1 (stereo not drawn),2.82 µM (active),–
Cc1cccc(Nc2ccncc2S(=O)(=O)NC(=O)NC(C)C)c1,inactive,–
S=C(NCCSCc1ccc(Cl)cc1Cl)Nc1ccccc1,6.31 µM (active),–
O=C(CN1CCN(C2CCCCC2)CC1)NCCC1=CCCCC1,15.8 µM (active),–
CCCCCN(CCCCC)C(=O)[C@H](CCC(=O)O)NC(=O)c1ccc(Cl)c(Cl)c1,inactive,–
Cc1ccccc1OCCNC(=S)Nc1ccccc1,inactive,–
O=C(c1cnccn1)N1CCC2(CC1)CN(Cc1nccs1)C2,inactive,–
Cc1nc(SCC(=O)NCCc2ccccc2)c2oc3ccccc3c2n1,inactive,–
C=CC[n+]1c(-c2ccc(C)cc2)csc1NNC(=O)Nc1ccccc1,3.16 µM (active),–
